# Active and inactive are the calls of the source. The call rests on the fitted dose curve; in most records, active means well fitted curve in the direction sought with a large enough effect in the repeat runs; inconclusive means weak or mixed curves; inactive means flat fitted curve, though single readings scatter.
# Assay: qHTS assay to test for compound auto fluorescence at 535 nm (green) in HEK293 cell free culture (AID 720682)
# Conditions: cell-free medium, green autofluorescence 485/535 nm, stronger effect = higher value; series mostly up to 91.3 µM; activity change: at the top concentration
# Source text: U.S. Tox21 Program National Center for Advancing Translational Sciences [NCATS] NIH Chemical Genomics Center [NCGC] U.S. Environmental Protection Agency [EPA] National Institutes of Environmental Health Sciences [NIEHS] National Toxicology Program [NTP] U.S. Food and Drug Administration [FDA] Tox21 Assay Overview: Compound auto fluorescence often interferes with screening of the compound library against various biological targets and signaling pathways. Some of these compounds may have fluorophoric properties. Such properties may interfere with the assay outputs resulting in false positives and/or negatives. To decrease such complications and ensure the compound activities are relevant in terms of biological response, the Tox21 10K compound library was screened for auto fluorescence. From the fluorophores used as reporter signals in our screening assays, the auto fluorescence equivalencies of compounds against three fluorophores have been evaluated: Triamterene, Fluorescein and Rose Bengal sodium for blue, green and red fluorescence, respectively. The fluorescence intensities were measured using Excitation/Emission wavelengths at 405/460nm, 485/535nm and 540/590nm for blue, green and red labels, respectively. This assay includes the green fluorescence data.
# Tox21 Assay Protocol Summary: 5 uL of culture medium (DMEM containing 10% FBS) per well was dispensed into black wall/clear bottom 1536-well plates using a Multidrop Combi Dispenser (ThermoFisher Scientific, Waltham, MA). After 23 nL compound or DMSO vehicle was transferred into assay plate by a pintool work station (Kalypsys, San Diego, CA), fluorescence intensities in the assay plates were measured by an Envision (PerkinElmer, Shelton, CT) plate reader using three labels for measuring blue, green and red fluorescence at […] 460, 535 and 590nm respectively.
# On the % scale 0 is the no-effect control and ±100 the full control effect.
Structure (SMILES),activity change,outcome
Cc1ccc2c(c1)CCCN2,0.0079% (inactive),
COC(C)(C)OC,-0.378% (inactive),
CC(=O)OCC(C)C,-0.01% (inactive),
CCC(C)(C)C(=O)O,-0.0076% (inactive),
CO[C@@H]1[C@@H](OC)[C@H](C)[C@@](O)(CC(=O)O)O[C@H]1[C@H](C)[C@H]1O[C@@]2(CC[C@@](C)([C@H]3CC[C@@](C)([C@@H]4O[C@@H]([C@H]5O[C@](C)(O)[C@H](C)C[C@@H]5C)C[C@@H]4OC4C[C@H](OC)[C@@H](OC)[C@H](C)O4)O3)O2)C[C@H](O)[C@H]1C (stereo not given in full),-0.0521% [at 46 µM] (inactive),
COc1ccc(N)c([N+](=O)[O-])c1,0.0082% (inactive),
CCN(CC)CCOc1ccccc1C(=O)CCc1ccccc1,0.0385% [at 46 µM] (inactive),
CCCCCCC(O)CCOC(C)=O (stereo not given),0.0281% [at 203 µM] (inactive),
Nc1nc2ccc(OC(F)(F)F)cc2s1,-0.0006% [at 46 µM] (inactive),
CCCCCCC(CO)CCCC (stereo not given),-0.0833% (inactive),
COC(=O)C1=C(C)NC(C)=C(C(=O)OC(C)(C)CN(C)CCC(c2ccccc2)c2ccccc2)C1c1cccc([N+](=O)[O-])c1 (stereo not given),-0.15% [at 46 µM] (inactive),
CC1C(C)(C)C2=C(C(=O)CCC2)C1(C)C (stereo not given),-0.0133% (inactive),
CCCCC[C@H](O)/C=C/[C@H]1[C@H](O)CC(=O)[C@@H]1C/C=C\CCCC(=O)O,0.0695% [at 46 µM] (inactive),
O=P(O)(O)Oc1ccccc1,0.0766% (inactive),
CCCCCC,0.0189% (inactive),
COc1cc(OC)c2ccc(=O)oc2c1,-0.0041% (inactive),
C1CCCCC1,0.012% [at 95.7 µM] (inactive),
O=C(O)c1cc(Cl)cc(Cl)c1O,-0.117% (inactive),
C[C@@H]1[C@H](O)[C@@H](C)/C=C/C=C\C=C\C=C\C=C\C=C\C=C\[C@H](O[C@@H]2O[C@H](C)[C@@H](O)[C@H](N)[C@@H]2O)C[C@@H]2O[C@](O)(C[C@@H](O)C[C@@H](O)[C@H](O)CC[C@@H](O)C[C@@H](O)CC(=O)O[C@H]1C)C[C@H](O)[C@H]2C(=O)O (stereo in doubt),,inactive
CCCOC(=O)c1c(Cl)c(Cl)c(Cl)c(Cl)c1C(=O)OCCC,0.0132% (inactive),

Structure (SMILES),activity change,outcome
CC(C)CC(O)CC(C)C,0.0526% (inactive),
O=C(C(=O)c1ccco1)c1ccco1,0.0005% (inactive),
CCN(CC)c1cccc(O)c1,0.288% [at 95.7 µM] (inactive),
Nc1c(Cl)cc(Cl)cc1[N+](=O)[O-],0.011% (inactive),
[Cl][Nd]([Cl])[Cl],0.0044% (inactive),
C=CCOC(=O)COCCC(C)C,-0.0263% (inactive),
Nc1ccc(S(=O)(=O)NCc2ccccc2)cc1,-0.0311% [at 46 µM] (inactive),
C=Cc1ccc(OC(C)=O)cc1,-0.0334% (inactive),
O=C(O)CN1C(=O)c2cccc3cccc(c23)C1=O,0.0005% [at 46 µM] (inactive),
Nc1ccc(NC(=O)c2ccc(N)cc2)cc1,0.0826% (inactive),
O=[N+]([O-])C1(Br)COCOC1,-0.03% (inactive),
COc1ccc(C(=O)NCc2ccc(OCCN(C)C)cc2)cc1OC,-0.156% [at 46 µM] (inactive),
CC(C)(O)c1coc(S(=O)(=O)NC(=O)Nc2c3c(cc4c2CCC4)CCC3)c1,-0.0222% (inactive),
CSSc1ccoc1C,-0.0473% (inactive),
CC(C)N(C)C,0.0115% (inactive),
CC(=O)OCC1=C(C(=O)O)N2C(=O)[C@@H](NC(=O)CSc3ccncc3)[C@H]2SC1,-0.064% [at 46 µM] (inactive),
O=C1OC(=O)c2c(Br)c(Br)c(Br)c(Br)c21,-0.0064% (inactive),
FC(F)(F)C(F)(F)C(F)(F)C(F)(F)CCI,0.118% [at 46 µM] (inactive),
CC(C)(C)CCCCCCOC(=O)c1ccccc1C(=O)OCCCCCCC(C)(C)C,-0.0448% (inactive),
CCC(CO)(CO)CO,0.0509% [at 95.7 µM] (inactive),

# From PubChem BioAssay (Tox21)
